PglD DTNB: C. jejuni PglD acetyltransferase inhibitors, primary screen, biochemical, DTNB colorimetric, single point. UDP-N-acetylbacillosamine N-acetyltransferase PglD (Campylobacter jejuni). purified PglD enzyme, DTNB colorimetric CoA detection. inhibition, % at 12.5 µM. 0.098% of 360,000 active; in the data active = inhibition above about 16%, passing the limit was not always enough
ARNT-TACC3 inh: disruptors of ARNT/TACC3 protein interaction, primary screen, biochemical, AlphaScreen, single concentration. AlphaScreen His-ARNT PAS-B/GST-TACC3 binding, luminescence; TACC3 fragment carries E629A point mutation. inhibition, % at 9.99 µM. Transforming acidic coiled-coil-containing protein 3 (Homo sapiens), Q9Y6A5. 0.66% of 390,000 active;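 active = mean inhibition of replicates at least 50% and at least half of replicates each reaching 50%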;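 also: 0% = complete ARNT plus TACC3 wells and 100% = ARNT alone without TACC3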
ALR inh: inhibitors of human ALR sulfhydryl oxidase, primary screen, biochemical, H2O2 detection, HRP-luminol luminescence, single point | purified ALR, DTT oxidation | inhibition, % (no concentration beside the values) | 3.8% of 290,000 active | AID 485317, 2010;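 active = mean replicate inhibition above about 79%, with every replicate also reaching it, limit read from the data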
ERp5 block: inhibitors of ERp5-driven insulin aggregation, primary screen, biochemical, turbidity, absorbance 650 nm, single point; Protein disulfide-isomerase A6 (Homo sapiens), Q15084; 90 min; 0.05% of 350,000 active; inhibition, % at 9.99 µM;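 active = mean replicate inhibition above about 25%, with every replicate also reaching it, limit read from the data, passing the limit was not always enough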
CendR NRP1 mod: modulators of CendR peptide binding to NRP-1, primary screen, biochemical, fluorescence polarization, uHTS. AID 602438, 2012. inhibition, % at 25 µM. FAM-RPARPAR peptide binding to NRP-1. Neuropilin-1 (Homo sapiens), O14786. 0.85% of 360,000 active;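 active = inhibition or corrected inhibition above about 18%, plus a signal ratio from 0.5 to 1.5, limit read from the data, passing the limit was not always enough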
PDI turbidity: inhibitors of human PDI, primary screen, biochemical, turbidity, single point, plate reader; Protein disulfide-isomerase (Homo sapiens), P07237; PDI insulin aggregation turbidity, A650, 90 min; inhibition, % at 10 µM; 0.052% of 350,000 active;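 active = mean inhibition across replicates of 30% or more, whatever share of single replicates reach that level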
* hit, by the source's call. Many of the other results were omitted from the sample, so hits are more common in it than they were.

How did CC(=O)N1[C@@H]2c3ccc(C4=CCCCC4)c(=O)n3C[C@H]1[C@H](CO)[C@H]2C(=O)NCc1cc(F)cc(F)c1 do in these assays?
PglD DTNB: 3.4; ARNT-TACC3 inh: -11.7; ERp5 block: -1.5

Results for CCN(CC)c1ccc(/C=N/NS(=O)(=O)c2ccc(C)c([N+](=O)[O-])c2)cc1 ?
ARNT-TACC3 inh: -3.2; ALR inh: inconclusive; ERp5 block: 5.2; CendR NRP1 mod: 3.2; PDI turbidity: -3.0

How did COc1ccc(C(=O)Nc2n[nH]c(-c3ccncc3)n2)cc1 do in these assays?
PglD DTNB: -5.8; ARNT-TACC3 inh: -0.9; ALR inh: -2.7; CendR NRP1 mod: 25.7*; PDI turbidity: -5.2

Results for CC(=O)Nc1ccc(S(=O)(=O)Nc2ccc(N3CCOCC3)cc2)cc1 ?
PglD DTNB: -3.8; ARNT-TACC3 inh: -9.8; ALR inh: 81.6*; CendR NRP1 mod: 21.9; PDI turbidity: -2.9

What do the screens show for `Cc1ccc(-c2cc(=O)c3cc(C)ccc3[nH]2)cc1`?
PglD DTNB: 3.6; ARNT-TACC3 inh: -6.0; ALR inh: 4.6; ERp5 block: 4.3; CendR NRP1 mod: 30.1*; PDI turbidity: -3.7

What do the screens show for `COCCN(C(=O)COC(=O)CSc1ccccc1)c1c(N)n(Cc2ccccc2)c(=O)[nH]c1=O`?
ARNT-TACC3 inh: 2.9; ERp5 block: 3.2; CendR NRP1 mod: -1.5; PDI turbidity: -2.8

Results for CCC(c1nnnn1C1CCCCC1)N(Cc1ccco1)Cc1cc2ccc(OC)cc2[nH]c1=O (centres undefined) ?
PglD DTNB: 4.4; ARNT-TACC3 inh: -12.3; CendR NRP1 mod: 29.1*; PDI turbidity: 12.6

Results for C[C@H](CO)N1C[C@H](C)[C@H](CN(C)C(=O)NC2CCCCC2)Oc2ccc(NC(=O)CCCN(C)C)cc2C1=O ?
PglD DTNB: -14.3; ARNT-TACC3 inh: -10.6; ERp5 block: -3.1

Results for COc1ccc(NC(=O)CSc2nc3[nH]c(=O)cc(O)c3s2)c(OC)c1 ?
PglD DTNB: -2.7; ARNT-TACC3 inh: 0.6; ALR inh: 41.0; CendR NRP1 mod: -10.4; PDI turbidity: 15.0

How did COc1cccc(C(=O)CSc2nnc(-c3ccco3)n2CC2CCCO2)c1 (centres undefined) do in these assays?
PglD DTNB: -4.5; ARNT-TACC3 inh: -1.6; ALR inh: 91.5*; CendR NRP1 mod: -0.2; PDI turbidity: 5.2

What do the screens show for `CCOc1c(O)ccc(C2NC(=O)NC(C)=C2C(=O)OC)c1[N+](=O)[O-]` (centres undefined)?
PglD DTNB: -0.4; ARNT-TACC3 inh: -1.1; ALR inh: 34.3; ERp5 block: -8.5; CendR NRP1 mod: 2.0; PDI turbidity: -0.7

Results for Cc1ccc(-c2csc3nc4c5ccccc5c(NCCCN5CCOCC5)nn4c(=O)c23)cc1 ?
ALR inh: -4.0

Results for Cc1nnc(NS(=O)(=O)c2ccc(N)cc2)s1 ?
PglD DTNB: 5.6; ARNT-TACC3 inh: -3.7; ERp5 block: -3.7; CendR NRP1 mod: -6.3; PDI turbidity: 10.0

Results for O=C(CCC(=O)c1cccs1)Nc1ccc(N2CCCCC2)cc1 ?
PglD DTNB: 4.5; ARNT-TACC3 inh: 0.5; ALR inh: 89.6*; ERp5 block: -1.8; CendR NRP1 mod: -2.6; PDI turbidity: -2.2

How did COc1ccc(N2CCN(CC(=O)NCc3ccccc3)CC2)cc1 do in these assays?
PglD DTNB: 2.5; ARNT-TACC3 inh: -3.6; ALR inh: 69.5; ERp5 block: -7.7; CendR NRP1 mod: -1.6; PDI turbidity: 0.7

Results for CCn1c(SCC(=O)c2ccccc2)nnc1-c1cccs1 ?
PglD DTNB: -3.0; ARNT-TACC3 inh: -14.4; CendR NRP1 mod: 31.8*; PDI turbidity: 9.8

High-throughput results deposited in PubChem by several laboratories.
